Screening results: PubChem, several laboratories
Only some compounds are listed: those with a hit (about 2.5% of all), similar ones and a draw of the others.
HDAC3 inh – human HDAC3 inhibition. O15379. recombinant HDAC3, fluorogenic peptide/trypsin coupled, fluorescence. inhibition, % at 8.3 µM. 320,000 compounds, 0.15% hits; in the data active means inhibition above about 26%, passing the limit was not always enough; inconclusive means no clear call, values can overlap the other calls
UBC9 SUMO inh – blocks human SUMOylation mediated by UBC9; 290,000 compounds, 0.36% hits; inhibition, % at 35 µM; HTRF SUMOylation assay, SAE1/SAE2 + UBC9, in vitro; P63279; in the data active means inhibition above about 50%, passing the limit was not always enough; inconclusive means no clear call, values can overlap the other calls
Target sequence (P63279 whole entry, looked up): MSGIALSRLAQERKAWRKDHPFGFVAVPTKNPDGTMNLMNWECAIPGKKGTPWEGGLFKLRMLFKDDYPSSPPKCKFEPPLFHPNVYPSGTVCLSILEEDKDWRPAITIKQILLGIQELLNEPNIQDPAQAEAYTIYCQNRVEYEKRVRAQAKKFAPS
p97 ATPase inh – inhibitors of human p97 ATPase; P55072; recombinant p97 ATPase, Kinase-Glo ATP luminescence, 3 h; inhibition, % at 8 µM; 220,000 compounds, 0.42% hits; in the data active means inhibition above about 15%;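 further: 0% = DMSO vehicle and 100% = wells lacking enzyme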
PfM18AAP inh – PfM18AAP enzyme inhibition | recombinant PfM18AAP, H-Glu-NHMec fluorogenic cleavage | inhibition, % at 7.35 µM | 290,000 compounds, 1.2% hits | AID 1822;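 active means inhibition above the campaign mean inhibition over all tested compounds plus 3 SD, cut at about 28% in these data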;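 further: 0% = plate median of test compound wells and 100% = 2 mM ZnCl2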
G6PDH counter – inhibits Leuconostoc G6PDH, flagging false hits in G6PDH-based assays. Purified L. mesenteroides G6PDH, diaphorase/resazurin coupled fluorescence, 45 min. inhibition, % at 5 µM. 200,000 compounds, 0.12% hits; in the data active means inhibition above about 50%
PHOSPHO1 block – PHOSPHO1 (human) inhibition | Q8TCT1 | 290,000 compounds, 1.1% hits | inhibition, % at 13.3 µM | AID 1565 | recombinant PHOSPHO1, absorbance phosphatase assay; in the data active means inhibition above about 60%
Target sequence (Q8TCT1 whole entry, looked up): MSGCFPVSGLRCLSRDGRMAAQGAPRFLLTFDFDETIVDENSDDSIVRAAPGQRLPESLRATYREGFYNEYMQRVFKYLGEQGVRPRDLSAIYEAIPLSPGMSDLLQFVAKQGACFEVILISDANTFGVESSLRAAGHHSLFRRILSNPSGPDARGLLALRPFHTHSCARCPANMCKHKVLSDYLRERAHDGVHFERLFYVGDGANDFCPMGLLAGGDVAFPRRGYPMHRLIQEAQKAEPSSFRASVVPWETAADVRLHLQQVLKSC
An asterisk follows results filed as active.

Screening CC(N=Cc1cccc(O)c1O)c1ccccc1 (configuration not stated) returned HDAC3 inh 4, UBC9 SUMO inh 30, p97 ATPase inh 0, PfM18AAP inh 31*, G6PDH counter 52* and PHOSPHO1 block -6.
`COc1ccc(-n2c(-c3cnccn3)n[nH]c2=S)cc1` gave HDAC3 inh 10, UBC9 SUMO inh 7, p97 ATPase inh 7, PfM18AAP inh 7, G6PDH counter -6 and PHOSPHO1 block 94*.
Screening O=c1c(O[C@@H]2O[C@H](CO)[C@H](O)[C@H](O)[C@H]2O)c(-c2ccc(O)c(O)c2)oc2cc(O)cc(O)c12 returned UBC9 SUMO inh 2, p97 ATPase inh -5, PfM18AAP inh 68*, G6PDH counter 28 and PHOSPHO1 block -4.
Screening Cc1ccccc1NC(=O)c1sc2nc3c(c(-c4ccco4)c2c1N)CCC3 returned HDAC3 inh -12, UBC9 SUMO inh 39, p97 ATPase inh 2, PfM18AAP inh 9, G6PDH counter 6 and PHOSPHO1 block 76*.
`CC(=O)Nc1ccc(NC(=O)CSc2nnc(-c3ccco3)o2)cc1` gave HDAC3 inh 1, UBC9 SUMO inh 8, p97 ATPase inh -1, PfM18AAP inh 4, G6PDH counter 4 and PHOSPHO1 block 8.
`O=C(CCn1c(SCC(=O)NCc2ccco2)nc2ccccc2c1=O)NCCc1ccccc1` gave HDAC3 inh -9, UBC9 SUMO inh 37, p97 ATPase inh 2, PfM18AAP inh 1, G6PDH counter 13 and PHOSPHO1 block 18.
For N#CC1=C(N)SC(N)=C(C#N)C1C1C=CCCC1 (configuration not stated) the results were HDAC3 inh -1, UBC9 SUMO inh 2, p97 ATPase inh 3, PfM18AAP inh 21, G6PDH counter 2 and PHOSPHO1 block -3.
O=C(COc1ccccc1)NNc1nc2c(F)cc(F)cc2s1 was read as HDAC3 inh -2, UBC9 SUMO inh -16, p97 ATPase inh -6, PfM18AAP inh 2, G6PDH counter 1 and PHOSPHO1 block -10.
Screening CCC(Sc1ccc2nnc(-c3ccc(OC)c(OC)c3)n2n1)C(=O)O (configuration not stated) returned HDAC3 inh 2, UBC9 SUMO inh 2, p97 ATPase inh 2, PfM18AAP inh -2, G6PDH counter -1 and PHOSPHO1 block 60*.
For C=CCc1cccc(/C=N/n2cnnc2)c1O the results were HDAC3 inh 6, UBC9 SUMO inh -2, p97 ATPase inh 5, PfM18AAP inh 30*, G6PDH counter 15 and PHOSPHO1 block 10.
Screening Nc1ccccc1NC(=O)c1ccccc1 returned HDAC3 inh 75*, UBC9 SUMO inh 19, p97 ATPase inh 5, PfM18AAP inh -5, G6PDH counter -6 and PHOSPHO1 block 5.
CCNC(=O)C(=O)Nc1cc2c3c(c1)CCN3C(=O)CC2 was read as HDAC3 inh 3, UBC9 SUMO inh -3, PfM18AAP inh 2 and PHOSPHO1 block 44.
For Cc1cccc(NC(=O)c2sc3nc(N)c(C#N)cc3c2N)c1 the results were HDAC3 inh 0, UBC9 SUMO inh 2, p97 ATPase inh 9, PfM18AAP inh 28*, G6PDH counter -33 and PHOSPHO1 block 11.
For NC(=S)n1[nH]c(-c2ccc([N+](=O)[O-])cc2)c(N=Nc2ccc(Cl)cc2)c1=O the results were UBC9 SUMO inh 64*, p97 ATPase inh -1, PfM18AAP inh 6, G6PDH counter -4 and PHOSPHO1 block 44.
`CC1(C)OC(=O)C(=CNn2cnc3ccccc3c2=O)C(=O)O1` gave HDAC3 inh 1, UBC9 SUMO inh 2, p97 ATPase inh 3, PfM18AAP inh 8, G6PDH counter 8 and PHOSPHO1 block 63*.
For CCn1c(SCC(=O)O)nnc1-c1ccc2[nH]c(C)c(C)c2c1 the results were HDAC3 inh 1, UBC9 SUMO inh -14, p97 ATPase inh 5, PfM18AAP inh -2, G6PDH counter 1 and PHOSPHO1 block -11.
Screening COC(=O)/C=C/c1ccc2c(c1)OCO2 returned HDAC3 inh 0, UBC9 SUMO inh 3, p97 ATPase inh 2, PfM18AAP inh -3, G6PDH counter 6 and PHOSPHO1 block 37.
Screening O=C1c2c(O)cc(O)cc2O[C@H](c2ccc(O)cc2)[C@H]1O returned HDAC3 inh -1.
Screening COc1ccc(S(=O)(=O)N2CCCCC2)cc1C(=O)N1CCCC1 returned HDAC3 inh -2, UBC9 SUMO inh 7, PfM18AAP inh -6 and PHOSPHO1 block 17.
Screening COc1ccc2c(C)cc3n[nH]c(=S)n3c2c1 returned HDAC3 inh -15, UBC9 SUMO inh 11, p97 ATPase inh 4, PfM18AAP inh 24 and PHOSPHO1 block 67*.
For O=C(N/N=C/c1c[nH]c2ccc(Br)cc12)c1ccn(Cc2ccc(Cl)cc2)n1 the results were HDAC3 inh 11, UBC9 SUMO inh -23, p97 ATPase inh 0, PfM18AAP inh -9, G6PDH counter 1 and PHOSPHO1 block 62*.
Screening O=[N+]([O-])c1ccc2nc(-c3ccccc3)cc(-c3ccccc3)c2c1 returned HDAC3 inh -16, UBC9 SUMO inh 0, p97 ATPase inh 3, PfM18AAP inh -4, G6PDH counter 1 and PHOSPHO1 block -13.
Screening CCN1C(=O)[C@@H]2[C@@H](c3ccc(-c4ccc(F)cc4)c(OC)c3)N3CCC[C@@]3(C(=O)OC)[C@@H]2C1=O returned HDAC3 inh -3.
`CCOc1ccc(-c2nc(=S)[nH][nH]2)cc1` gave UBC9 SUMO inh -18, p97 ATPase inh 6, PfM18AAP inh 21, G6PDH counter -5 and PHOSPHO1 block 100*.
For CC(=O)c1ccc(NC(=O)Nc2cccnc2)cc1 the results were HDAC3 inh 3, UBC9 SUMO inh 58*, PfM18AAP inh 1 and PHOSPHO1 block -1.
For Cn1c(SCC(=O)NCc2cccs2)nnc1-c1ccncc1 the results were HDAC3 inh 1, UBC9 SUMO inh -1, p97 ATPase inh 1, PfM18AAP inh -3, G6PDH counter 3 and PHOSPHO1 block 69*.
CCOCCCNC(=S)Nc1ccc(S(N)(=O)=O)cc1 was read as HDAC3 inh -3, UBC9 SUMO inh -5, p97 ATPase inh 5, PfM18AAP inh 21, G6PDH counter 0 and PHOSPHO1 block 88*.
Screening Cc1cc(C)c2nc(-c3ccncc3)cc(C(=O)N3CCN(Cc4ccccc4Cl)CC3)c2c1 returned HDAC3 inh 6, UBC9 SUMO inh -14, PfM18AAP inh 9 and PHOSPHO1 block 57.
For O=C(Nc1ccc(S(=O)(=O)Nc2nccs2)cc1)c1cnc(Cl)c(Cl)c1 the results were HDAC3 inh 7, UBC9 SUMO inh 18, p97 ATPase inh 7, PfM18AAP inh -24 and PHOSPHO1 block 20.
